Compounds without any hit were thinned out: in the full panel of roughly 83,000, 20% have a hit.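 Note: values are percent growth. 100 is the growth of untreated cells, values between 100 and 0 indicate rising inhibition; between -100 and 0 indicates cell death.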 Active and inactive are the calls of the source. The calls were made as follows: active = growth percent below 10; inactive = the rest.
Legend:
Test in all cases: NCI-60 one-dose screen, 48 h (100 = growth as untreated, 0 = no growth, -100 = all killed)
Settings in all cases: 10 µM unless noted
NCI-H23 lung = tested on: NCI-H23 lung
NCI-H226 lung = tested on: NCI-H226 lung
NCI-H322M lung = tested on: NCI-H322M lung
HOP-62 NSCLC = tested on: HOP-62 NSCLC
NCI-H460 lung = tested on: NCI-H460 lung
HOP-92 NSCLC = tested on: HOP-92 NSCLC
NCI-H522 lung = tested on: NCI-H522 lung
A549/ATCC NSCLC = tested on: A549/ATCC NSCLC
786-0 renal = tested on: 786-0 renal
COLO 205 colon = tested on: COLO 205 colon

Measured: growth

COc1ccc(-c2cc(-c3ccc(Cl)cc3)nc(NCCCCNc3ccnc4cc(Cl)ccc34)n2)cc1
inactive: NCI-H23 lung 86.4% | NCI-H226 lung 75% | NCI-H322M lung 94.4% | HOP-62 NSCLC 78.1% | NCI-H460 lung 89.7% | HOP-92 NSCLC 46.2% | NCI-H522 lung 80% | A549/ATCC NSCLC 91.8% | 786-0 renal 73.5% | COLO 205 colon 30.4%

Cc1ccc(S(=O)(=O)NCCCNc2nccc(-c3c(-c4cccc(F)c4)nc4occn34)n2)cc1
inactive: NCI-H23 lung 102% | NCI-H226 lung 67.6% | NCI-H322M lung 77.9% | HOP-62 NSCLC 88.5% | NCI-H460 lung 75.7% | HOP-92 NSCLC 82.5% | A549/ATCC NSCLC 53.2% | 786-0 renal 73.3% | COLO 205 colon 66%

CC(=O)Nc1ccc(C=Nc2ccc3ccccc3c2)cc1
inactive: NCI-H23 lung 105% | NCI-H226 lung 100% | NCI-H322M lung 111% | HOP-62 NSCLC 114% | NCI-H460 lung 111% | HOP-92 NSCLC 81.6% | A549/ATCC NSCLC 106% | 786-0 renal 106% | COLO 205 colon 115%

CCN=Cc1c(O)c(O)c(C(C)C)c2cc(C)c(-c3c(C)cc4c(C(C)C)c(O)c(O)c(C=NCC)c4c3O)c(O)c12
active: COLO 205 colon 7.89%
inactive: NCI-H23 lung 24.9% | NCI-H226 lung 80.4% | NCI-H322M lung 48.3% | HOP-62 NSCLC 51.3% | NCI-H460 lung 26% | HOP-92 NSCLC 16.3% | A549/ATCC NSCLC 27.2% | 786-0 renal 72.5%

C=C(C)[C@@H]1CC[C@]2(C(=O)O)CC[C@]3(C)[C@H](CC[C@@H]4[C@@]5(C)C/C(=C/c6ccco6)C(=O)C(C)(C)[C@@H]5CC[C@]43C)[C@@H]12
active: NCI-H23 lung -58.6% [100 µM] | NCI-H226 lung -37.5% [100 µM] | NCI-H322M lung -87.9% [100 µM] | HOP-62 NSCLC -85.2% [100 µM] | NCI-H460 lung -55.6% [100 µM] | HOP-92 NSCLC -86.4% [100 µM] | A549/ATCC NSCLC -73.7% [100 µM] | 786-0 renal -60.4% [100 µM] | COLO 205 colon -73.1% [100 µM]

COc1cc2c(=O)[nH]c3cc([N+](=O)[O-])ccc3c2cc1[N+](=O)[O-]
inactive: NCI-H23 lung 55.4% | NCI-H226 lung 45% | NCI-H322M lung 60.8% | HOP-62 NSCLC 85.5% | NCI-H460 lung 14% | HOP-92 NSCLC 45.9% | A549/ATCC NSCLC 40.5% | 786-0 renal 70.1% | COLO 205 colon 56.6%

CSc1cccc([N+](=O)[O-])c1
inactive: NCI-H23 lung 109% | NCI-H226 lung 104% | NCI-H322M lung 102% | HOP-62 NSCLC 105% | NCI-H460 lung 114% | HOP-92 NSCLC 106% | A549/ATCC NSCLC 101% | 786-0 renal 101% | COLO 205 colon 107%

CCCCCCNC(=O)Nc1ncnc2c1ncn2-c1ccccc1
inactive: NCI-H23 lung 98% | NCI-H226 lung 93.8% | NCI-H322M lung 94.9% | HOP-62 NSCLC 77.6% | NCI-H460 lung 102% | HOP-92 NSCLC 89.3% | A549/ATCC NSCLC 88% | 786-0 renal 85.5% | COLO 205 colon 88.8%

C=CCc1nc2ccccc2s1
inactive: NCI-H23 lung 95.7% | NCI-H226 lung 101% | NCI-H322M lung 106% | HOP-62 NSCLC 100% | NCI-H460 lung 104% | HOP-92 NSCLC 98.6% | A549/ATCC NSCLC 103% | 786-0 renal 108% | COLO 205 colon 113%

CC(C)(C)c1cc(C(=O)Nc2ccccc2C(=O)NCCN)cc(C(C)(C)C)c1
active: NCI-H460 lung -55.2% | A549/ATCC NSCLC 7.64% | 786-0 renal -35.7% | COLO 205 colon -76.6%
inactive: NCI-H23 lung 79.9% | NCI-H226 lung 78.3% | NCI-H322M lung 21.9% | HOP-62 NSCLC 67.8% | HOP-92 NSCLC 19.6%

CCCCCn1c(C)cc(/C=C\c2ccc3cc(C)ccc3[n+]2C)c1C
inactive: NCI-H322M lung 30.3%
active: NCI-H23 lung 3.14% | NCI-H226 lung -58.4% | HOP-62 NSCLC -58.9% | NCI-H460 lung -75.1% | HOP-92 NSCLC -64% | A549/ATCC NSCLC -84.5% | 786-0 renal -76.7% | COLO 205 colon -92.5%

CC[C@]12C=CCN3CC[C@@]4(c5ccc(OC)cc5N(C)[C@H]4[C@@](O)(C(=O)OC)[C@@H]1OC(=O)CCC(=O)O[C@H]1CC[C@H]4[C@@H]5CCC6=CC(=O)CC[C@@H]6[C@H]5CC[C@]14C)[C@@H]32
active: NCI-H226 lung -18.3% [100 µM] | NCI-H460 lung 1.51% [100 µM] | HOP-92 NSCLC -20.3% [100 µM] | COLO 205 colon -87.6% [100 µM]
inactive: NCI-H23 lung 12.9% [100 µM] | NCI-H322M lung 36.1% [100 µM] | HOP-62 NSCLC 21.9% [100 µM] | A549/ATCC NSCLC 14.5% [100 µM] | 786-0 renal 10.2% [100 µM]

CC[C@@H]1NC(=O)[C@@H]2CCCCN2C(=O)[C@@H]2CCCN2C(=O)[C@@H](NC(=O)[C@H](Cc2cc(F)cc(F)c2)NC(=O)Nc2ccc(C3CC3)cc2F)[C@H](C)OC(=O)[C@@H]2C[C@@H](C)CN2C1=O
active: HOP-92 NSCLC -3.81% | COLO 205 colon -40.4%
inactive: NCI-H23 lung 25.7% | NCI-H226 lung 15.5% | NCI-H322M lung 41.1% | HOP-62 NSCLC 26.7% | NCI-H460 lung 13.5% | A549/ATCC NSCLC 19.9% | 786-0 renal 16.4%

CNc1cc(C(=O)O)nc(NC)n1
inactive: NCI-H23 lung 100% | NCI-H226 lung 98.8% | NCI-H322M lung 95.7% | HOP-62 NSCLC 103% | NCI-H460 lung 99.2% | HOP-92 NSCLC 87.1% | A549/ATCC NSCLC 101% | 786-0 renal 105% | COLO 205 colon 105%

CNC(=O)c1cc(Oc2ccc3nc(NC(=O)c4ccc5ncccc5c4)sc3c2)ccn1
inactive: NCI-H23 lung 92.7% | NCI-H226 lung 68.6% | NCI-H322M lung 99% | HOP-62 NSCLC 112% | NCI-H460 lung 98.6% | HOP-92 NSCLC 110% | A549/ATCC NSCLC 76.5% | 786-0 renal 98.4% | COLO 205 colon 95.8%

Cc1ccc(S(=O)(=O)Oc2ccc([N+](=O)[O-])cc2[N+](=O)[O-])cc1
inactive: NCI-H23 lung 97% | NCI-H226 lung 68.9% | NCI-H322M lung 122% | HOP-62 NSCLC 115% | NCI-H460 lung 110% | HOP-92 NSCLC 65.3% | A549/ATCC NSCLC 104% | 786-0 renal 47.7% | COLO 205 colon 85.8%

CCOC(=O)c1cc(C(=O)c2ccc(OC)c(OC)c2)n2ccc(-c3ccccn3)cc12
inactive: NCI-H23 lung 78% | NCI-H226 lung 49.9% | NCI-H322M lung 58.7% | HOP-62 NSCLC 53.1% | NCI-H460 lung 17.9% | HOP-92 NSCLC 41.6% | A549/ATCC NSCLC 47.5% | 786-0 renal 101% | COLO 205 colon 65.5%

C=C(C)[C@@H]1CC[C@]2(COC(=O)c3ccccc3C(=O)O)CC[C@]3(C)[C@H](CC[C@@H]4[C@@]5(C)CC[C@H](OC(=O)c6ccccc6C(=O)O)C(C)(C)[C@@H]5CC[C@]43C)[C@@H]12
active: NCI-H23 lung 6.7% [100 µM] | HOP-62 NSCLC 3.17% [100 µM] | HOP-92 NSCLC -22.3% [100 µM] | 786-0 renal 1.64% [100 µM]
inactive: NCI-H226 lung 25.9% [100 µM] | NCI-H322M lung 30.7% [100 µM] | NCI-H460 lung 19.7% [100 µM] | A549/ATCC NSCLC 51.3% [100 µM] | COLO 205 colon 99.3% [100 µM]

C=C(C)[C@@H]1CC[C@]2(C)[C@H](CC[C@@H]3[C@@H]([C@@](C)(O)CCC=C(C)C)CC[C@]32C)[C@@]1(C)CCC(=O)N1CCN(C)CC1
active: NCI-H23 lung -72% [100 µM] | NCI-H226 lung -72% [100 µM] | NCI-H322M lung -97.5% [100 µM] | NCI-H460 lung -82.2% [100 µM] | HOP-92 NSCLC -89.9% [100 µM] | NCI-H522 lung -81.1% [100 µM] | A549/ATCC NSCLC 0.566% [100 µM] | 786-0 renal -92.7% [100 µM] | COLO 205 colon -80.8% [100 µM]

CCCn1ccnc1C(O)c1ccc(OCc2ccccc2)c(OC)c1 (centres undefined)
inactive: NCI-H23 lung 90.7% | NCI-H226 lung 97.4% | NCI-H322M lung 90.1% | HOP-62 NSCLC 87.5% | NCI-H460 lung 103% | HOP-92 NSCLC 68.1% | A549/ATCC NSCLC 97.7% | 786-0 renal 96.6% | COLO 205 colon 93.2%

Cc1cc[n+](CCCCCCCCCC[n+]2ccc(C)cc2)cc1
inactive: NCI-H23 lung 68.8% | NCI-H226 lung 68.3% | NCI-H322M lung 109% | HOP-62 NSCLC 87.7% | NCI-H460 lung 98.7% | HOP-92 NSCLC 99.8% | A549/ATCC NSCLC 73.3% | 786-0 renal 97.5% | COLO 205 colon 103%

CCCCCC1CCCCN1C(=O)OCCCC (centres undefined)
inactive: NCI-H23 lung 62% | NCI-H226 lung 87.5% | NCI-H322M lung 103% | HOP-62 NSCLC 122% | NCI-H460 lung 99.9% | HOP-92 NSCLC 113% | A549/ATCC NSCLC 114% | 786-0 renal 104% | COLO 205 colon 111%

CCN(CC)c1ccc2cc(C(Nc3ccc(Cl)cc3)c3nnnn3C(C)(C)C)c(=O)oc2c1 (centres undefined)
inactive: NCI-H23 lung 95.6% | NCI-H226 lung 82.9% | NCI-H322M lung 93.8% | HOP-62 NSCLC 99.5% | NCI-H460 lung 84.1% | HOP-92 NSCLC 76.9% | A549/ATCC NSCLC 77.9% | 786-0 renal 94% | COLO 205 colon 114%

N#CCCc1c[nH]c2ccccc12
inactive: NCI-H23 lung 105% | NCI-H226 lung 90.3% | NCI-H322M lung 94.1% | HOP-62 NSCLC 82% | NCI-H460 lung 97.7% | HOP-92 NSCLC 75.5% | A549/ATCC NSCLC 89% | 786-0 renal 104% | COLO 205 colon 99.5%

C/C=C/C1OC23CCCCC2C(C#N)(C(=N)O3)C1(C#N)C#N (centres undefined)
inactive: NCI-H23 lung 101% | NCI-H226 lung 103% | NCI-H322M lung 102% | HOP-62 NSCLC 103% | NCI-H460 lung 101% | HOP-92 NSCLC 117% | A549/ATCC NSCLC 104% | 786-0 renal 105% | COLO 205 colon 91.6%

O=C(Nc1ccc(Nc2ccncc2)cc1)c1ccc([N+](=O)[O-])cc1
inactive: NCI-H23 lung 81% | NCI-H226 lung 91.1% | NCI-H322M lung 90.4% | HOP-62 NSCLC 61.7% | NCI-H460 lung 77.5% | HOP-92 NSCLC 51.1% | A549/ATCC NSCLC 72.4% | 786-0 renal 56.7%
active: COLO 205 colon -50.3%

CCOC(=O)c1ccc2nc(-c3c(C)nn(-c4ccccc4)c3N3CCOCC3)[nH]c2c1
inactive: NCI-H23 lung 95.2% | NCI-H226 lung 73.3% | NCI-H322M lung 102% | HOP-62 NSCLC 85.6% | NCI-H460 lung 97% | HOP-92 NSCLC 79.8% | A549/ATCC NSCLC 94.5% | 786-0 renal 104% | COLO 205 colon 114%

Source: PubChem BioAssay (NCI)
